RGS4 inh: human RGS4 inhibition. AID 504845. Transcreener GDP fluorescence polarization, RGS4-accelerated GTP hydrolysis. Potency, µM (titrated, usually from 114 µM), for the others: top-dose activity change, negative = inhibition, hits mostly inhibitors. 0.039% of 390,000 active. P49798; also: potency is read from the fitted curve at half-maximal effect; % is scaled to controls: 0 for no effect and ±100 for the full control effect; nearly all actives have a fitted effect of over 75% in size
Target sequence (P49798 whole entry, looked up): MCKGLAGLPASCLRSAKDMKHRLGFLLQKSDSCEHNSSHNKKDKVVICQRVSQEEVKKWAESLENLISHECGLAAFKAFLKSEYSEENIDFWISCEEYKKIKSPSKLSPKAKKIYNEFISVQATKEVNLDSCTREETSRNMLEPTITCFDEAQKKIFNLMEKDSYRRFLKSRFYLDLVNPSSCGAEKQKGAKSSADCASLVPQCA
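MLSMR compounds (23 nl, pin-transferred) preincubated 10 min at room temperature with a 500nM (2x) first reagent, then RGS4 at 900nM (2x) plus Transcreener GDP mix added; fluorescence polarization (620/688 nm) read before and after 90 min at 30 °C.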
CCT modulator: modulators of cytosolic chaperonin (CCT/TRiC) activity. 0.3% of 360,000 active. purified chaperonin ATPase assay, HTRF ADP detection, 30 min. activity change, % (test concentration not listed), hits read low; in the data active = activity change below about -30%; also: % is scaled to controls: 0 for no effect and ±100 for the full control effect
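We incubate TRiC, 40 or 20 nM final, with library compounds at 76 uM and 10 uM ATP for 30 min at 37 °C. ADP formed is detected with Transcreener HTRF reagents after 30 min at room temperature.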
ERG Ets-DNA blk: ERG Ets/DNA interaction inhibition; P11308; fluorescence polarization, His-ERG Ets domain / labelled DNA; Potency, µM (top dose mostly 76.9 µM), for inactives: top-dose FP activity, negative = inhibition, actives largely listed as inhibitors; 0.028% of 370,000 active; active = well fitted inhibition curve with a large enough effect in the polarisation, with a control signal flat; inconclusive = small, poorly fitted or top-dose-only effect, or effect the other way, or a change in a side signal; inactive = no such curve, though single readings can be large or run the other way; the % refers to the polarisation;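 also: polarization taken with two DNA probes labelled with fluorescein and Texas red; potency is read from the fitted curve at half-maximal effect; % of control where 0% means no effect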
Target sequence (P11308 whole entry, looked up, the tested form may be a part): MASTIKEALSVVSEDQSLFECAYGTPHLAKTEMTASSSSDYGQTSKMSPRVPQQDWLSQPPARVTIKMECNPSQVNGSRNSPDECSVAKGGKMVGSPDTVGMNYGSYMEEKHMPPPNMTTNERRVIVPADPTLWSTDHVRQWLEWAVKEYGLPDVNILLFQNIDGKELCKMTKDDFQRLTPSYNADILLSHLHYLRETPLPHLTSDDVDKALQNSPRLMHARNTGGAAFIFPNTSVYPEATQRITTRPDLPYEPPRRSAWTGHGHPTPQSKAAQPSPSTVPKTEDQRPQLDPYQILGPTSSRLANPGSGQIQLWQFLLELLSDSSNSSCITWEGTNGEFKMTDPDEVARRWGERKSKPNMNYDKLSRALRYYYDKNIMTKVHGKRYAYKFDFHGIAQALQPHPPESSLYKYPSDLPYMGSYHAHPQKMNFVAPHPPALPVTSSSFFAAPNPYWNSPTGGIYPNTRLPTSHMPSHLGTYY
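His-tagged ERG Ets domain (1 uM in the protein solution; 300mM KCl, 50mM Tris-HCl, 1mM EDTA, 1mM DTT, pH 7.5) received compound, then a probe mix of 5 nM fluorescein-DNA and 100nM Texas-615-DNA. Fluorescence polarization was read for both dyes.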
MmCpn inh: inhibitors of Methanococcus maripaludis chaperonin TRiC (MmCpn); 0.031% of 330,000 active; purified Mm-Cpn ATPase, ADP Transcreener TR-FRET; Potency, µM (series often up to 76.9 µM), without a hit: at the top dose activity, negative = inhibition, actives largely listed as inhibitors; also: potency is read from the fitted curve at half-maximal effect; % is scaled to controls: 0 for no effect and ±100 for the full control effect; nearly all actives have a fitted effect of over 80% in size
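ATPase turnover read by TR-FRET ADP competition (Eu cryptate antibody/ADP-d2, 665/590 nm): 10uM ATP final, 25nM Mm-CPN final, 30 min 37degC after 10-min compound preincubation, pH 7.4 Tris/KCl/MgCl2/DTT buffer.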
PTHR1 ag: PTHR1 (human) receptor agonism; Q03431; HEK293 GP2 PTHR1 cells, GloSensor cAMP luminescence, 1 h; Potency, µM (highest dose often 115 µM), for the others: at the highest dose activation, most hits filed as activators; 0.075% of 410,000 active; AID 743266; also: potency is read from the fitted curve at half-maximal effect; nearly all actives have a fitted effect of over 55% in size
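HEK-293-derived GP2 cells expressing PTHR1 and a GloSensor cAMP reporter, 3,000/well, plated overnight, given luciferin plus IBMX (each 0.5 mM as added) for 1 h at 37 °C, then compound for 1 h at 37 °C. Luminescence was read after 15 min at room temperature.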
* hit, by the source's call; ! = a repeat was not active; [ ] = another dose, or the depositor's remark. A selection: hits, their analogues and other compounds. The true share with any hit is near 0.36%. Unless noted, calls follow the shape of the dose curve; as a rule, active = well fitted curve in the direction sought with a large enough effect; inconclusive = small, poorly fitted or top-dose-only effect, or another doubt; inactive = no such curve, though single readings can be large; an effect the other way counts as inactive or inconclusive.

What do the screens show for `CC1=C(c2ccc(C)c(C)c2)S(=O)(=O)N=C1N1CCC(C(=O)NC(C)Cc2ccco2)CC1` (configuration not stated)?
RGS4 inh: 7%; ERG Ets-DNA blk: 3%; PTHR1 ag: -7%

How did C[C@@H](N)C(=O)O do in these assays?
RGS4 inh: 21µM*!

Results for C=C[C@@]1(C)CC(=O)[C@@]2(O)[C@@]3(C)[C@@H](O)CCC(C)(C)[C@@H]3[C@H](OC(=O)CCN(C)C)[C@H](OC(C)=O)[C@@]2(C)O1 ?
RGS4 inh: 8.4µM*

Results for CCCCCCN1CCN(C2CN(Cc3cn(Cc4ccccc4)nn3)S(=O)(=O)C2)CC1 (configuration not stated) ?
CCT modulator: -32*; PTHR1 ag: -7%

How did C[C@@H]1CN([C@H](C)CO)C(=O)c2cc(NC(=O)C3CCCCC3)ccc2O[C@@H]1CN(C)Cc1ccncc1 do in these assays?
RGS4 inh: -16%; CCT modulator: -4; ERG Ets-DNA blk: -2%; MmCpn inh: 0%; PTHR1 ag: inactive

What do the screens show for `O=C(c1cccnc1)N1CCc2ccccc21`?
RGS4 inh: 10%; CCT modulator: 0; ERG Ets-DNA blk: -5%; MmCpn inh: -4%; PTHR1 ag: inactive

How did COC(=O)c1sccc1S(=O)(=O)N(CC(=O)Nc1cccc(C)c1C)c1ccc(C)c(C)c1 do in these assays?
RGS4 inh: -15%; ERG Ets-DNA blk: 1%; PTHR1 ag: inactive

How did Cc1ccc2c(c1)-c1c(cnc3cc(-c4ccc(Cl)cc4)nn13)CO2 do in these assays?
RGS4 inh: 10%; ERG Ets-DNA blk: 11%; PTHR1 ag: inactive

Results for CCOC(=O)c1ccc(NC(=O)N2CCN(C(=O)c3ccco3)CC2)cc1 ?
RGS4 inh: -8%[11.4 µM]; CCT modulator: 0; ERG Ets-DNA blk: 35µM*; MmCpn inh: -1%; PTHR1 ag: inactive

How did Oc1ccc(/C=N\Nc2cc(N3CCOCC3)nc(N3CCOCC3)n2)c(O)c1 do in these assays?
RGS4 inh: -36%; CCT modulator: -52*; ERG Ets-DNA blk: -8%; MmCpn inh: 2%; PTHR1 ag: -2%

What do the screens show for `Cc1nn(CC(C)C)c(Cl)c1C(=O)NCC(C)(C)N1CCOCC1`?
CCT modulator: -34*; PTHR1 ag: inactive

Results for Cn1nc(C(=O)OCC(=O)NCCc2ccccc2)c2ccccc2c1=O ?
RGS4 inh: 44%; CCT modulator: -32*; ERG Ets-DNA blk: 3%; MmCpn inh: 3%; PTHR1 ag: inactive

What do the screens show for `Cc1ccc(S(=O)(=O)N2CCC(c3nnc(-c4cccc(C)c4)o3)CC2)cc1`?
RGS4 inh: -38%; ERG Ets-DNA blk: 6%; PTHR1 ag: -2%

What do the screens show for `Cc1cccc(Nc2nnc(SCC(=O)c3ccc(Br)s3)s2)c1C`?
RGS4 inh: -39%; CCT modulator: 2; ERG Ets-DNA blk: 14%; MmCpn inh: 40µM*; PTHR1 ag: -5%

What do the screens show for `CN(Cc1ccccc1)C(NC(=O)c1ccccc1)C(Cl)(Cl)Cl` (configuration not stated)?
RGS4 inh: -23%; CCT modulator: -39*; ERG Ets-DNA blk: 5%; MmCpn inh: -2%; PTHR1 ag: -2%[57.5 µM]

How did O=C(N/N=C/c1cc2c(cc1Br)OCO2)c1ccccn1 do in these assays?
RGS4 inh: -14%; CCT modulator: -2; ERG Ets-DNA blk: -3%; MmCpn inh: 0%; PTHR1 ag: -4%

How did Cc1cccc(C(C)(C)C)c1OCCCCN1CCCC1 do in these assays?
RGS4 inh: -13%[11.4 µM]; CCT modulator: -59*; ERG Ets-DNA blk: -2%; MmCpn inh: -2%; PTHR1 ag: inactive

Results for CC(C)(C)c1cc(/C=C(\C#N)C(N)=S)cc(C(C)(C)C)c1O ?
RGS4 inh: 11µM*

Results for COc1ccc2[nH]c3c(NCCN(C(C)C)C(C)C)ncnc3c2c1 ?
RGS4 inh: -38%; CCT modulator: -52*; ERG Ets-DNA blk: 4%; MmCpn inh: -4%; PTHR1 ag: inactive

What do the screens show for `Cc1ccc(OCCn2c(Br)nc3c2c(=O)n(C)c(=O)n3C)cc1`?
RGS4 inh: -15%; CCT modulator: -1; ERG Ets-DNA blk: 0%; MmCpn inh: -6%; PTHR1 ag: -28%

How did O=C(NCC(c1ccco1)S(=O)(=O)c1ccc(Cl)cc1)c1ccc(C(F)(F)F)cc1 (configuration not stated) do in these assays?
RGS4 inh: -2%; ERG Ets-DNA blk: -3%; PTHR1 ag: -92%

Results for CCCN1C(=O)c2ccccc2NC1c1ccc(OC)c(COc2ccc([N+](=O)[O-])c(C)c2)c1 (configuration not stated) ?
RGS4 inh: 8%

How did COc1cc(C)ccc1NC(=O)c1ccc(S(=O)(=O)N2CCOCC2)cc1 do in these assays?
RGS4 inh: -1%; CCT modulator: -30*; ERG Ets-DNA blk: -10%; MmCpn inh: -1%; PTHR1 ag: -11%

What do the screens show for `O=C(O)C1=CC(=C(c2ccc(O)c(C(=O)O)c2)c2ccc(O)c(C(=O)O)c2)C=CC1=O`?
RGS4 inh: 11µM*; MmCpn inh: inconclusive

What do the screens show for `Cc1cc(S(=O)(=O)N2CCCC(N(C)CCc3ccccn3)C2)c(C)cc1Cl` (configuration not stated)?
RGS4 inh: inconclusive; CCT modulator: -75*; ERG Ets-DNA blk: 11%; MmCpn inh: -2%; PTHR1 ag: inactive

What do the screens show for `Cc1ccc(NC(=O)CN(C)C(=O)C(C)OC(=O)CNC(=O)c2ccc(Cl)c([N+](=O)[O-])c2)cc1` (configuration not stated)?
RGS4 inh: 18%; CCT modulator: -77*; ERG Ets-DNA blk: 13%; MmCpn inh: 2%; PTHR1 ag: inactive

Results for CCOc1ccc2[nH]c3c(NCCN(CC)CC)ncnc3c2c1 ?
RGS4 inh: -19%; CCT modulator: 2; ERG Ets-DNA blk: -10%; MmCpn inh: -1%; PTHR1 ag: inactive

What do the screens show for `O=C(COC(=O)c1ccccc1Nc1ccccc1)c1ccccc1`?
RGS4 inh: -7%; CCT modulator: -2; MmCpn inh: -1%; PTHR1 ag: -7%[57.5 µM]

What do the screens show for `COc1ccc(CN(Cc2cccn2C)C(=O)c2cc3cc(OC)ccc3[nH]2)cc1`?
RGS4 inh: -1%; CCT modulator: -3; ERG Ets-DNA blk: 0%; MmCpn inh: 45µM*; PTHR1 ag: inactive

What do the screens show for `Cc1ccc(-n2nc(CO)c(C(=O)NC(C)c3ccccc3)n2)cc1C` (configuration not stated)?
RGS4 inh: 17%; ERG Ets-DNA blk: 7%; PTHR1 ag: -21%

Results for CCOc1ccc(NC(=O)N2CCN(C(=O)c3ccco3)CC2)cc1 ?
RGS4 inh: -7%; CCT modulator: -4; ERG Ets-DNA blk: -6%; MmCpn inh: -1%; PTHR1 ag: -23%

What do the screens show for `CC1CCCCN1Cc1c(O)ccc2c(=O)c(-c3ccc(Cl)cc3)c(C(F)(F)F)oc12` (configuration not stated)?
RGS4 inh: 35%; ERG Ets-DNA blk: 2%; PTHR1 ag: 5%

Screening data as filed in PubChem BioAssay.
